Common to all, as to settings: Compound concentration 20.0 uM
Experiment [1] addresses Tyrosine-protein kinase ABL1 (Homo sapiens) (UniProt P00519).
Experiment [2] has as its target Bromodomain-containing protein 4 (Homo sapiens) (UniProt O60885).
Experiment [3] has as its target Cyclin-dependent kinase 2 (Homo sapiens) (UniProt P24941).
Experiment [4] deals with Casein kinase I isoform delta (Homo sapiens) (UniProt P48730).
For experiment [5], the target named is Glycogen synthase kinase-3 beta (Homo sapiens) (UniProt P49841).
Sequence of Glycogen synthase kinase-3 beta (Homo sapiens) (P49841 whole entry, looked up): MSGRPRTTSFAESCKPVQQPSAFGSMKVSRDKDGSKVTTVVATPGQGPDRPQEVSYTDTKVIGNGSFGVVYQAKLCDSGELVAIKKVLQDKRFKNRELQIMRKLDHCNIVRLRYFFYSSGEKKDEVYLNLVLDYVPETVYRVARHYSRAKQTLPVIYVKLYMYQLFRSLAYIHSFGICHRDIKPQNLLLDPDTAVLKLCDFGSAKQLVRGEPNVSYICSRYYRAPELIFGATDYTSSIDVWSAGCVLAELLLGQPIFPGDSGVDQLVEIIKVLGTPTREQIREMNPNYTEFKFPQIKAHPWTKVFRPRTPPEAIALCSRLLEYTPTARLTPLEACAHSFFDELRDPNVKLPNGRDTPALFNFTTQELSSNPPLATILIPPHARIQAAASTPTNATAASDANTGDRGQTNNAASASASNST
In experiment [6] the target is Mitogen-activated protein kinase 1 (Homo sapiens) (UniProt P28482).
Sequence of Mitogen-activated protein kinase 1 (Homo sapiens) (P28482 whole entry): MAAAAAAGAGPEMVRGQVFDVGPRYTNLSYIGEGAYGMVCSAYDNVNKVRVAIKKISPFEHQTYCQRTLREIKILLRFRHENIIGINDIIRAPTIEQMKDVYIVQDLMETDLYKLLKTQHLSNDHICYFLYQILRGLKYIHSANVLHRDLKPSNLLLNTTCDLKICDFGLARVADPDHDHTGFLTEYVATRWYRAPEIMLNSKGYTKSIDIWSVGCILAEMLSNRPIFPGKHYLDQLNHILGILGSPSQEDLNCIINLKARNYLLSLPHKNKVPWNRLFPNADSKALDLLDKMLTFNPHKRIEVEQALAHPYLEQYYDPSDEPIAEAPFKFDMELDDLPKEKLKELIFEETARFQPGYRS
Experiment [7] addresses T1, Aurora kinase A (Homo sapiens) (UniProt O14965).
T1 sequence (whole entry): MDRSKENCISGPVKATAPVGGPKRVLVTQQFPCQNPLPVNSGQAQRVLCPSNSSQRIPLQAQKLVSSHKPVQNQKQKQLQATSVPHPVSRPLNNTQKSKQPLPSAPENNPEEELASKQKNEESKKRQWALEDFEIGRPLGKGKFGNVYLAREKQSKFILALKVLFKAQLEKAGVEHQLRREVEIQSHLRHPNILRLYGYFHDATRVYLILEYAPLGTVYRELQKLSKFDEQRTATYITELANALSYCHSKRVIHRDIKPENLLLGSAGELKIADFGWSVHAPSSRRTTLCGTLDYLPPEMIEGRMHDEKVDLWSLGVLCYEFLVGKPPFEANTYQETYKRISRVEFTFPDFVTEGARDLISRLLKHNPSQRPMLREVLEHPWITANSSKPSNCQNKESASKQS

Experiment [8] addresses T2, Transcription intermediary factor 1-alpha (Homo sapiens) (UniProt O15164).
T2 sequence (whole entry): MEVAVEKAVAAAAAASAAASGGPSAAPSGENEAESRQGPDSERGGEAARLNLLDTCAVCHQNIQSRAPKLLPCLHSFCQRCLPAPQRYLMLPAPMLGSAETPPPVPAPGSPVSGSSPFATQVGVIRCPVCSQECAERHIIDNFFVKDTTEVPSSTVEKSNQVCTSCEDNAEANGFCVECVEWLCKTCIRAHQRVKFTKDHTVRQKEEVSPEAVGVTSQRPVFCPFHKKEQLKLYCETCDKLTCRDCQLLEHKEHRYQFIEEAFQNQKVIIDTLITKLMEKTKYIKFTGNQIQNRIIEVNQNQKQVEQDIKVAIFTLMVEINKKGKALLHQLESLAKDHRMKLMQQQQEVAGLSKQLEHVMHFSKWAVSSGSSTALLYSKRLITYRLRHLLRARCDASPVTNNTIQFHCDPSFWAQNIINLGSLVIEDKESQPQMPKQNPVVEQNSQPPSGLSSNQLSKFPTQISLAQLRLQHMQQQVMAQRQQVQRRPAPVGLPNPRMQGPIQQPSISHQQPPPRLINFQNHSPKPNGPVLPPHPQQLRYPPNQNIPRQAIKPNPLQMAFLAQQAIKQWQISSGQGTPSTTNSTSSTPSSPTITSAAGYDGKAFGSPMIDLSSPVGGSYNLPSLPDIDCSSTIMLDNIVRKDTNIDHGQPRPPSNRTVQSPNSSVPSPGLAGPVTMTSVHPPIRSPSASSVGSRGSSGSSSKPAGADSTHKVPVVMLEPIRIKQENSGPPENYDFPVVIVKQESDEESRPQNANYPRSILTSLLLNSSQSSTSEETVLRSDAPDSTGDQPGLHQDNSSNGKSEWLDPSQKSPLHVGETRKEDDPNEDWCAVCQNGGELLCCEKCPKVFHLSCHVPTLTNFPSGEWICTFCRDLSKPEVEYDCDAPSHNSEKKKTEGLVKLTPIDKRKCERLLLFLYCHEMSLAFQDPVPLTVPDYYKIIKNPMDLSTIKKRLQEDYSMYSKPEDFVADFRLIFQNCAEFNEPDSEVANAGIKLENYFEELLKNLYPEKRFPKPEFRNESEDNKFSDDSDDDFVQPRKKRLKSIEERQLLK

One may read the ΔTm as the shift of the melting midpoint relative to a reference.

Sequence of Tyrosine-protein kinase ABL1 (Homo sapiens) (P00519 whole entry): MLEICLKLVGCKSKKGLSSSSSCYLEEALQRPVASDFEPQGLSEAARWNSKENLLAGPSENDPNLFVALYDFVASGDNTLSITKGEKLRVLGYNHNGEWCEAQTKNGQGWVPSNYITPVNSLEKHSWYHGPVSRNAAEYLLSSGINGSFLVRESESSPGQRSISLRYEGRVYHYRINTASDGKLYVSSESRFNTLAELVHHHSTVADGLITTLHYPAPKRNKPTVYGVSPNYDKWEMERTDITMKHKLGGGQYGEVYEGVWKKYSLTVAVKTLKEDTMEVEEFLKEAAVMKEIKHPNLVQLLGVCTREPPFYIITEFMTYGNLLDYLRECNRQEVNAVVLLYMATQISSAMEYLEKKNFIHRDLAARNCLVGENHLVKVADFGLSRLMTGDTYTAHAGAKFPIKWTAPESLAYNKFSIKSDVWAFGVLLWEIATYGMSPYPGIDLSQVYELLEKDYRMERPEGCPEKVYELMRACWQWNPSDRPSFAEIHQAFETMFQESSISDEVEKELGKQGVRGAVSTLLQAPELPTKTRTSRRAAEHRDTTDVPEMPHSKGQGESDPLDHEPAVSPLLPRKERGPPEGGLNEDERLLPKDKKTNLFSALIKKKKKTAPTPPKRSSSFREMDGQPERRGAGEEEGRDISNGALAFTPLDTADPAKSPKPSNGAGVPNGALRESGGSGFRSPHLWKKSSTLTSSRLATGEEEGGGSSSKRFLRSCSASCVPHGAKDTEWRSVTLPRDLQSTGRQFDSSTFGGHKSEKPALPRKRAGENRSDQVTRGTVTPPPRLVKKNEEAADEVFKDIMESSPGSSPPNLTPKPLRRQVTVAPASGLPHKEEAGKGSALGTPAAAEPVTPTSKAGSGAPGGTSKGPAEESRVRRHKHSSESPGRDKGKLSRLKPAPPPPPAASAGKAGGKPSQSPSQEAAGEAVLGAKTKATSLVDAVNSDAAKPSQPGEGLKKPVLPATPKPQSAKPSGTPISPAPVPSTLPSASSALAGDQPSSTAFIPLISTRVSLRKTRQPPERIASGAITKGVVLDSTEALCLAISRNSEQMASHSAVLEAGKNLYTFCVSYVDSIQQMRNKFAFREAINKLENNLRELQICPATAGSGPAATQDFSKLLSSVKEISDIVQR
Sequence of Casein kinase I isoform delta (Homo sapiens) (P48730 whole entry, looked up, canonical isoform): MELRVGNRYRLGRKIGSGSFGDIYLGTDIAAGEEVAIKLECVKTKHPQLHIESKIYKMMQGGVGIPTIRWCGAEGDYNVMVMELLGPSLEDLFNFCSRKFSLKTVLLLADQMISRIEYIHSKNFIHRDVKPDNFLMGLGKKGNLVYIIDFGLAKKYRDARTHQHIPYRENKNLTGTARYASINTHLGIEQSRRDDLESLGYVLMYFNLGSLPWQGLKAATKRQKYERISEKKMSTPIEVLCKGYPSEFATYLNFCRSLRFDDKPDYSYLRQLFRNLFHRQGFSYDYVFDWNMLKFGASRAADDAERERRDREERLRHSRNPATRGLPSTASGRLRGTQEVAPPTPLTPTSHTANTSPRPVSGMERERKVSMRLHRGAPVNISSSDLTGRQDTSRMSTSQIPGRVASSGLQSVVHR

Regarding `O=C(NCc1ccc(Cl)cc1)C1CCN(S(=O)(=O)c2cc(Cl)cc(Cl)c2)CC1`, the ΔTm is 0.35 °C in experiment [1]; -2.83 °C in experiment [2]; 0.17 °C in experiment [3]; -0.37 °C in experiment [4]; -1.43 °C in experiment [5]; 0.06 °C in experiment [6]. Also, the values for the ΔTm in experiment [7] and in experiment [8] were -1.55 °C and 0.02 °C, respectively.
Regarding `COc1ccccc1[C@H]1[C@H](C(=O)O)[C@H](c2ccccc2OC)[C@H]1C(=O)Oc1cccc2ccccc12`, the ΔTm in experiment [1] was 0.47 °C; in experiment [2] it was -2.56 °C; in experiment [3], -0.65 °C; in experiment [4], -3.09 °C; in experiment [5], 0 °C; in experiment [6] it was -0.07 °C. For the same compound, the ΔTm was -2.4 °C in experiment [7] and -2.09 °C in experiment [8].
Turning to `Cc1c(Nc2ccc(S(=O)(=O)N3CCN(C)CC3)cc2F)nc2ccc(-c3cnn(C4CC4)c3)cn2c1=O`, the ΔTm in experiment [1] was 0.73 °C; in experiment [2] it was -2.59 °C; in experiment [3], 0.26 °C; in experiment [4], -0.28 °C; in experiment [5], 0.08 °C; in experiment [6], 0.06 °C. Also, the ΔTm in experiment [7] is -1.87 °C; in experiment [8] it was -1.92 °C.
`C[C@H](Nc1nc2c(cnn2C2CCCC2)c(=O)[nH]1)c1ccc(Cl)cc1`: the ΔTm in experiment [1] is -2.54 °C; in experiment [2] it was -1.24 °C; in experiment [3] it was -1 °C; in experiment [4], 0.11 °C; in experiment [5], -1.9 °C; in experiment [6], -7.46 °C. Besides, the ΔTm was -6.85 °C in experiment [7] and 0.56 °C in experiment [8].
`NS(=O)(=O)OC[C@H]1C[C@@H](Nc2ccnc3cc(-c4cccc(SC(F)(F)F)c4)nn23)[C@H](O)[C@@H]1O`: the ΔTm in experiment [1] was 1.49 °C; in experiment [2], 1.04 °C; in experiment [3], 0.04 °C; in experiment [4], 0.4 °C; in experiment [5], -1.24 °C; in experiment [6], 0.75 °C. For the same compound, the ΔTm in experiment [7] is -1.12 °C; in experiment [8], 1.39 °C.
For the compound `COc1ccc([C@@H]2CNC(=O)C2)cc1OC1CCCC1`, the ΔTm is 0.51 °C in experiment [1]; -3.17 °C in experiment [2]; 0.13 °C in experiment [3]; -0.19 °C in experiment [4]; -0.23 °C in experiment [5]; 0.08 °C in experiment [6]. Also, the ΔTm in experiment [7] is -2.43 °C; in experiment [8], 0.65 °C.
As to `Nc1ccc(-c2cccs2)cc1NC(=O)c1ccc(NC=O)cc1`, the ΔTm in experiment [1] was 0.87 °C; in experiment [2], 2.75 °C; in experiment [3], 1.18 °C; in experiment [4] it was -0.53 °C; in experiment [5], -0.36 °C; in experiment [6], 0.54 °C. Moreover, the ΔTm in experiment [7] came to 0.14 °C; in experiment [8] it was 1.27 °C.
Consider `CS(=O)(=O)Nc1ccc2oc3c(OC(F)F)ccc(C(=O)Nc4c(Cl)cncc4Cl)c3c2c1`, for which the ΔTm in experiment [1] was 0.6 °C; in experiment [2], -1.02 °C; in experiment [3] it was -0.16 °C; in experiment [4] it was -1.11 °C; in experiment [5], -0.39 °C; in experiment [6] it was 0.24 °C. Further, the ΔTm was -1.56 °C in experiment [7] and 0.09 °C in experiment [8].
For `NC(=O)c1ccc(Oc2ccc(C(N)=O)cc2)cc1`, the ΔTm is 0.24 °C in experiment [1]; -0.98 °C in experiment [2]; -0.07 °C in experiment [3]; 0.22 °C in experiment [4]; 0.02 °C in experiment [5]; 0.14 °C in experiment [6]. Further, the ΔTm in experiment [7] is -1.15 °C; in experiment [8] it was -0.86 °C.
In the case of `NCCCOc1cc2ccccc2cc1C(=O)NCCOc1cc2ccccc2cc1C(=O)Nc1ccc(Cl)cc1O`, the ΔTm in experiment [1] was 0.27 °C; in experiment [2], -4.42 °C; in experiment [3], -1.85 °C; in experiment [4], 0.11 °C; in experiment [5] it was -2.72 °C; in experiment [6], -1.61 °C. In addition, the ΔTm in experiment [7] is -3.9 °C; in experiment [8], -0.59 °C.
`CC(=O)N[C@@H](C)C(=O)N[C@@H](CCC(=O)O)C(=O)N[C@H](C(=O)N[C@@H](C=O)CC(=O)O)C(C)C`: the ΔTm in experiment [1] was 0.22 °C; in experiment [2], -2.8 °C; in experiment [3] it was -0.37 °C; in experiment [4], 0.14 °C; in experiment [5], -0.69 °C; in experiment [6], 0.23 °C. For the same compound, the thermal shift (ΔTm) in experiment [7] was -1.91 °C; in experiment [8], -0.66 °C.
